Screening results from PubChem.
This is a sample that favours compounds with a hit; in the whole collection about 3.5% have one here.
MITF primary – inhibitors of human MITF. 0.91% of 650,000 active. AID 1259374. O75030. AlphaScreen MITF homodimerization, bead proximity signal. inhibition, % at 2.6 µM; in the data active = inhibition above about 50%;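 note: 0% = vehicle wells with protein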
FBW7 activator – activators of human E3 ligase FBW7; 0.13% of 650,000 active; AlphaScreen FBW7–phospho-cyclin E peptide binding, activator screen; AID 1259310; normalized activity (activation), % at 26.1 µM; in the data active = normalized activity above about 1.9%;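 note: purified mutant Fbw7 with reduced substrate affinity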
TEAD-YAP inh – TEAD-YAP interaction inhibition; HEK-TIYL cells, TEAD-Gal4/YAP UAS-luciferase luminescence; inhibition, % at 9.12 µM; 1.4% of 640,000 active; AID 1259422; in the data active = inhibition above about 32%;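 note: 0% = median of test compound wells and 100% = reference inhibitor wells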
GPR151 activ – activates the human receptor GPR151. Q8TDV0. PathHunter beta-arrestin GPR151 cells, luminescence. AID 1508602. activation, % at 11.2 µM. 1% of 650,000 active; in the data active = activation above about 4.9%;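 note: 0% = median of compound wells and 100% = cells with positive control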
Target sequence (Q8TDV0 whole entry, looked up): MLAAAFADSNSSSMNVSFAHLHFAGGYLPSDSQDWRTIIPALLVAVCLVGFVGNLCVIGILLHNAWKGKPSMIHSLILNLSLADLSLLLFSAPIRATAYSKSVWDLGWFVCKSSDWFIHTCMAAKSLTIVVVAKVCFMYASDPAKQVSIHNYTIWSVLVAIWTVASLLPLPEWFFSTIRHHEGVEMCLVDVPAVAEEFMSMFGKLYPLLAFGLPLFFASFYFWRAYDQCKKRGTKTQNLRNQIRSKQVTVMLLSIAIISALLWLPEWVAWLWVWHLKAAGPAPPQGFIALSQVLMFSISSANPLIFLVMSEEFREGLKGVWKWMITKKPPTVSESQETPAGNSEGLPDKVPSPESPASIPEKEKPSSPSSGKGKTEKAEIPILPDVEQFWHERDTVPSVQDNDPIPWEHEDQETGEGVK
* hit, by the source's call.

SMILES	MITF primary	FBW7 activator	TEAD-YAP inh	GPR151 activ
COc1ccc(C(=O)COc2ccccc2C(C)=O)cc1Br	6.4	1.0	-2.5	1.9
c1cnc(Nc2nc3ncnc(Nc4ccc(N5CCOCC5)cc4)c3[nH]2)nc1	16.9	-0.3	53.4*	-1.6
CC(C)(C)c1ccc(-c2cn(-c3ccccc3)c3[n+]2CCCS3)cc1	4.0	-0.2	84.3*	1.2
COc1ccc(Nc2nc(-c3ccccn3)cs2)cc1	10.9	-1.9	43.4*	-5.5
O=C(O)[C@@H]1[C@H]2C[C@H]2CN1C(=O)Cc1cccs1	7.7	0.1	2.9	0.8
COC(=O)c1c(C)oc2ccc(NS(=O)(=O)c3ccc(C)cc3C)cc12	-1.9	-0.1	46.2*	4.1
CN(CCc1ccccc1)C(=O)c1nc2sccn2c1CNCCN1CCOC1=O	-0.8	-0.1	-3.5	-0.3
COc1ccc(C(NC(=O)C(C)C)c2ccc3cccnc3c2O)cc1 (configuration not stated)	50.6*	-1.7	74.6*	-1.1
CCCCNC(=O)C1CCN(C(=O)c2cccc(Cl)c2)CC1	-2.9	0.3	5.7	0.9
CCc1cn[nH]c1C1CCN(C(=O)c2cn3ccccc3n2)CC1	3.3	-0.2	-5.0	0.2
COc1cc(C(=O)Nc2cccc([N+](=O)[O-])c2)cc(OC)c1OC	10.6	0.0	-1.3	1.1
O=C(CN1CCN(C2CCCCC2)CC1)Nc1ccc(Br)cc1	4.8	0.2	9.7	0.3
O=C(Nc1ccc(Cl)cc1)c1ccc(N2CC3CC(C2)c2cccc(=O)n2C3)c(NC(=O)c2ccc(Br)o2)c1 (configuration not stated)	-9.4	0.0	9.4	-0.2
O=C(CN1CC(=O)N2CCCC2C1=O)NCCc1ccccc1 (configuration not stated)	-4.1	-0.2	1.4	-1.9
O=C(N/N=C/c1ccc(O)c2ncccc12)c1cccc(Br)c1	103.3*	-0.3	37.9*	-0.3
COc1cccc2c1OC1(CCN(C(=O)c3cccs3)CC1)OC2	23.1	0.5	-0.7	-0.6
Brc1ccc(CN2CCCC(c3nc4ccccc4[nH]3)C2)cc1 (configuration not stated)	-0.3	0.0	6.0	-1.0
COc1cc(-c2ccc(NC(=O)Nc3ccccc3C)c(OC)c2)ccc1NC(=O)Nc1ccccc1C	13.7	0.5	45.1*	-1.7
CCN(Cc1ccccc1)S(=O)(=O)c1cc(C(=O)Nc2ccc(Oc3ccccc3)cc2)ccc1F	2.1	0.0	65.8*	0.6
CCCC(=O)NC(c1ccc(SC)cc1)c1ccc2cccnc2c1O (configuration not stated)	14.6	-0.9	82.3*	-0.6
CCCc1cc(C(=O)Nc2cccc(O)c2)no1	7.2	0.7	74.4*	-4.7
CN1CCCC(C(=O)NCc2nnc3n2CCN(Cc2ccco2)CC3)C1 (configuration not stated)	-8.5	-0.1	-0.8	-0.4
COc1cc(OC)cc(C(=O)NCc2ccc(C(C)(C)C)cc2)c1	12.0	0.1	42.8*	0.1
CC(C)CC(NC(=O)/C(=C/c1ccc(Cl)cc1)NC(=O)c1ccccc1)C(=O)O (configuration not stated)	-3.2	0.1	5.5	-0.3
CC1=C/C(=N\Nc2nc3ccccc3[nH]2)CC1	1.7	-0.2	32.3*	-8.6
SMILES	MITF primary	FBW7 activator	TEAD-YAP inh	GPR151 activ
Oc1c(C(Nc2nccs2)c2cccnc2)ccc2cccnc12 (configuration not stated)	89.3*	-0.4	66.8*	0.6
COc1ccccc1CNC(=O)CNC(=S)N(Cc1cccs1)C1CCCCC1	0.3	-0.3	5.5	-0.8
CC(C)N(CCNc1nc(-c2ccc(C(N)=O)cc2)nc2c1ncn2-c1ccsc1)C(C)C	12.2	0.1	61.5*	-1.1
OCC1CCN(C2CCCN(Cc3ccccc3C(F)(F)F)C2)CC1 (configuration not stated)	-1.4	0.1	-4.3	-1.8
COc1cccc(N2C(=O)/C(=C/c3ccc([N+](=O)[O-])o3)C(=O)NC2=S)c1	70.6*	-0.1	12.1	-1.7
CC(=O)c1c(C)oc2ccc(NS(=O)(=O)c3c(C)cc(C)cc3C)cc12	0.2	0.1	37.0*	2.5
CNC(=O)NC(=O)C(C)N1CCN(c2ccccn2)CC1 (configuration not stated)	15.2	0.6	-5.2	1.1
CCCCOC(=O)c1ccccc1C(=O)c1ccc2nc(NC(=O)OC)[nH]c2c1	3.2	-0.2	38.7*	0.4
Cc1cc(C)c(S(=O)(=O)N2CCc3ccccc32)cc1[N+](=O)[O-]	49.4	-0.1	63.5*	0.6
Cc1cc2c(cc1C)-c1nc3ccccc3cc1C2	9.2	0.6	54.3*	-4.0
COc1ccc(C(=O)NC(c2ccc(Cl)cc2)c2cc(Cl)c3cccnc3c2O)cc1 (configuration not stated)	-0.3	0.1	8.8	-0.7
COc1cc(/C=N/NC(N)=S)ccc1OC(=O)c1ccc([N+](=O)[O-])cc1	2.9	-0.3	-5.0	-0.6
O=C(C1=CCN(S(=O)(=O)c2ccc(F)cc2)CC1)N1CCC2(CC1)OCCO2	11.7	0.0	-7.2	-0.3
N/C(=N\OC(=O)c1cccc(Cl)c1)c1ccccn1	12.1	0.0	49.3*	-5.7
Cc1nc(NC(=O)c2sc3ccccc3c2Cl)sc1C	7.4	0.3	86.6*	-7.6
